# How the values were obtained:
# Test in all cases: DAPPL (digital affinity profiling via proximity ligation, sequencing); 10 mM Tris-HCl pH 7.5, 50 mM NaCl, 1 mM DTT, 4% glycerol, room temperature, 30 min; GST-TFs on glutathione beads, 16-mer random dsDNA library, 0.1% formaldehyde crosslink after washing; high values mean tight binding
# [1] = target: T1, FLI1 (Homo sapiens, UniProt Q01543 1-452); conditions: protein: recombinant; tags: N-terminal GST; dsDNA, one strand shown
# T1 sequence: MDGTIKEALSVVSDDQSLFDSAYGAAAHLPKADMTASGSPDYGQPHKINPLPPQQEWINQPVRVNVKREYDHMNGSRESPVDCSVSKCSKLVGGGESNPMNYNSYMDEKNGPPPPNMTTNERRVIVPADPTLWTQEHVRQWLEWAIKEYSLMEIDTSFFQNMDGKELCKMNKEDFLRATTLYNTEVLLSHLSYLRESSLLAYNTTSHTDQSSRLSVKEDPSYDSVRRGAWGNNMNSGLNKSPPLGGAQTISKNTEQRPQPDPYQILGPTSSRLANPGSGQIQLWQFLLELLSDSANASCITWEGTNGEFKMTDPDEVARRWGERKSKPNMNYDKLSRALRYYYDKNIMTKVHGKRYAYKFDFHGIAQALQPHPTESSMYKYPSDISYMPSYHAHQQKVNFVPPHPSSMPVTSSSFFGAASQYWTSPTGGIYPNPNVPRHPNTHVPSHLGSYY
# Procedure, shortened: (§1)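 A tag-only sample was pooled with DNA-barcoded human transcription factors that had been expressed in yeast as GST fusions and captured on glutathione beads. The pools were incubated for 30 min at room temperature with 200 nmole of a random double-stranded 16-mer DNA library in Tris/NaCl/DTT/glycerol buffer, then washed, crosslinked with 0.1% formaldehyde, proximity-ligated (BsaI/T4 ligase, 1 h, 37 °C), PCR-amplified and sequenced on an Illumina NextSeq500. Binding signal is each hexamer's read frequency for a factor divided by its frequency for the tag-only sample.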
# [2] = target: T2, ELK1 (Homo sapiens, UniProt P19419 1-428); conditions: protein: recombinant; tags: N-terminal GST; dsDNA, one strand shown
# T2 sequence: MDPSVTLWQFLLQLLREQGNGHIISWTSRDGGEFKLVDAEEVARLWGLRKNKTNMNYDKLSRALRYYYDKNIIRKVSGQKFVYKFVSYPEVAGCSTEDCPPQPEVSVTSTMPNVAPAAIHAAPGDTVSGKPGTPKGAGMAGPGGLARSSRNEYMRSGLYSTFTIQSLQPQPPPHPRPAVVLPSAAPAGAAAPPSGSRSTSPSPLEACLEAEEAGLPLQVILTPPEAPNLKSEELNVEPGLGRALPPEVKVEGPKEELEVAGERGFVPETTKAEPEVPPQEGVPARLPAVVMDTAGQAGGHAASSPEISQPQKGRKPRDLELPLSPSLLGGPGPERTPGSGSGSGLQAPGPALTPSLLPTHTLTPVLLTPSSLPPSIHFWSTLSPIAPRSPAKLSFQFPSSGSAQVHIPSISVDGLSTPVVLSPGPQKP
# Procedure, shortened: as §1
# [3] = target: T3, GABPA (Homo sapiens, UniProt Q06546 1-454); conditions: protein: recombinant; tags: N-terminal GST; dsDNA, one strand shown
# T3 sequence: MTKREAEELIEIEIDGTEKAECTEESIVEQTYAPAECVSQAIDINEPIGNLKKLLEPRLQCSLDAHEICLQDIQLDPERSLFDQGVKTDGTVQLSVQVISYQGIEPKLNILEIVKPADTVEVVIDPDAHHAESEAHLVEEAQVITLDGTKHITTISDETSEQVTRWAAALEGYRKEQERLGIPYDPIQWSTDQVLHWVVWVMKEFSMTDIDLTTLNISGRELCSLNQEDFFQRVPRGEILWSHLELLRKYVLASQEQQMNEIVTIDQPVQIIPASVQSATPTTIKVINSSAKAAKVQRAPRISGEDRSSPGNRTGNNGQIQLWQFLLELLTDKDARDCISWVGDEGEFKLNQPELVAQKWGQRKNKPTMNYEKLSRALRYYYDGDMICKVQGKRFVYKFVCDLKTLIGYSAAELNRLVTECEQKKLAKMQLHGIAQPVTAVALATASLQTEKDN
# Procedure, shortened: as §1
# [4] = target: T4, ERG (Homo sapiens, UniProt P11308 1-479); conditions: protein: recombinant; tags: N-terminal GST; dsDNA, one strand shown
# T4 sequence: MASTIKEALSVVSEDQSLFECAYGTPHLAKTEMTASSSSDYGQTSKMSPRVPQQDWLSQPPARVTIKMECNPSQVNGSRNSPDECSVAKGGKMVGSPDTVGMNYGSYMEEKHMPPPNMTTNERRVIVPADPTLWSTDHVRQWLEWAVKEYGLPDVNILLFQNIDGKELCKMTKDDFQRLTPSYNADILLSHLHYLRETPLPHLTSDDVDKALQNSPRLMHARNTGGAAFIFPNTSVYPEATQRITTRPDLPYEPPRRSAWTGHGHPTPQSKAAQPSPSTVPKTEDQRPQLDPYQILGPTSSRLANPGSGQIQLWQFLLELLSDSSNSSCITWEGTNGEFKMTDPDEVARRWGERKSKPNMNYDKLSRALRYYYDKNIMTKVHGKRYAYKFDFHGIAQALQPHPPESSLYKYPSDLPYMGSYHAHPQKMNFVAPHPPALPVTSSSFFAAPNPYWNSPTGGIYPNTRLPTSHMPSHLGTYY
# Procedure, shortened: as §1
# [5] = target: ELF1 (Homo sapiens, UniProt P32519 1-619); conditions: protein: recombinant; tags: N-terminal GST; dsDNA, one strand shown
# Sequence of ELF1 (P32519 whole entry): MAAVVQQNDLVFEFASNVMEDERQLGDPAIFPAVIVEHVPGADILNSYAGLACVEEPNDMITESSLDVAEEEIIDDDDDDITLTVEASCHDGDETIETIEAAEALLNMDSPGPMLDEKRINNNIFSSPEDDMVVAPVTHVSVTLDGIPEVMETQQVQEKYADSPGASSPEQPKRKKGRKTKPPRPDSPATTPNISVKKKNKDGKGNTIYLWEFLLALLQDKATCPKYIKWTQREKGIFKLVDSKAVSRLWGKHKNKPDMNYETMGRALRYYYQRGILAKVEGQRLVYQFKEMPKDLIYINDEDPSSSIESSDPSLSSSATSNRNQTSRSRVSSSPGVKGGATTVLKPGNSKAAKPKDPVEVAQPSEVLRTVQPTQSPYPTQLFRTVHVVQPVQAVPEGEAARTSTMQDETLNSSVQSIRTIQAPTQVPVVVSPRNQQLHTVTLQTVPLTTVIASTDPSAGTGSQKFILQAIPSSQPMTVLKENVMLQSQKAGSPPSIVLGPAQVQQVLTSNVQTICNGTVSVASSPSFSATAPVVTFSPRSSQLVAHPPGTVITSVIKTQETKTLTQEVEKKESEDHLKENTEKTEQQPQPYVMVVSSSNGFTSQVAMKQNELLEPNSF
# Procedure, shortened: as §1
# [6] = target: T5, EHF (Homo sapiens, UniProt Q9NZC4 1-300); conditions: protein: recombinant; tags: N-terminal GST; dsDNA, one strand shown
# T5 sequence: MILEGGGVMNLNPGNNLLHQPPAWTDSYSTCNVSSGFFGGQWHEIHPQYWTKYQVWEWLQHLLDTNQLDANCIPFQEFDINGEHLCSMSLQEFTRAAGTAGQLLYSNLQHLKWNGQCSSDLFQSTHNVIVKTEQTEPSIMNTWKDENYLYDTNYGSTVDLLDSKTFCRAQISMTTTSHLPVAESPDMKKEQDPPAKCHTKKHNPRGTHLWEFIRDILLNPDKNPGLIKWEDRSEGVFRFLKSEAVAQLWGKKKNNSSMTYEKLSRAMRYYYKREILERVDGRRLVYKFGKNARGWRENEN
# Procedure, shortened: as §1
# [7] = target: SPI1 (Homo sapiens, UniProt P17947 1-270); conditions: protein: recombinant; tags: N-terminal GST; dsDNA, one strand shown
# Procedure, shortened: as §1
# [8] = target: SPIB (Homo sapiens, UniProt Q01892 1-262); conditions: protein: recombinant; tags: N-terminal GST; dsDNA, one strand shown
# Sequence of SPIB (Q01892 whole entry): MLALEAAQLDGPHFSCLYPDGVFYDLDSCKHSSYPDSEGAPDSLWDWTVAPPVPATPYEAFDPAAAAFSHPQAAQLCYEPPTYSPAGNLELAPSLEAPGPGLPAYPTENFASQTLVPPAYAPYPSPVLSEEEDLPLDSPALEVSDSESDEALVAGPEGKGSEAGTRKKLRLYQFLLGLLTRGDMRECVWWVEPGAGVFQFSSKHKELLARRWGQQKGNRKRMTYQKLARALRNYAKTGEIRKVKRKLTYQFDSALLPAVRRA
# Procedure, shortened: as §1
# [9] = target: T6, ELK3 (Homo sapiens, UniProt P41970 1-407); conditions: protein: recombinant; tags: N-terminal GST; dsDNA, one strand shown
# T6 sequence: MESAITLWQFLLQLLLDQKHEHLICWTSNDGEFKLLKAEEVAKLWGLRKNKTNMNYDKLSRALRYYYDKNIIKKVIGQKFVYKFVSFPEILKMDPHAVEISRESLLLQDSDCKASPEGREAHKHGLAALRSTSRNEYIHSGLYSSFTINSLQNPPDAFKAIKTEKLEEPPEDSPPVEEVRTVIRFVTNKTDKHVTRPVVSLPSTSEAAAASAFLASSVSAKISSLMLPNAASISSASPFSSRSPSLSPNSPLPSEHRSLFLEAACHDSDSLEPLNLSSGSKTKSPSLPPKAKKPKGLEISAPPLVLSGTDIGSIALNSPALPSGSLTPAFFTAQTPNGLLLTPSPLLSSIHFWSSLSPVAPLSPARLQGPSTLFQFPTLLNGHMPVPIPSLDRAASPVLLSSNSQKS
# Procedure, shortened: as §1
# [10] = target: T7, FEV (Homo sapiens, UniProt Q99581 1-238); conditions: protein: recombinant; tags: N-terminal GST; dsDNA, one strand shown
# T7 sequence: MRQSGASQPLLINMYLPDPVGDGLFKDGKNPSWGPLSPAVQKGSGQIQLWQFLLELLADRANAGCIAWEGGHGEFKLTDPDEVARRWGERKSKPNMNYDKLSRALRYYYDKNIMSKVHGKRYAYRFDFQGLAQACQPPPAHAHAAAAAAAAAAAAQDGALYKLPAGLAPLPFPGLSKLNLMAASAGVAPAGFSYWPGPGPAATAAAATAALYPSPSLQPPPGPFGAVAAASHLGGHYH
# Procedure, shortened: as §1
# [11] = target: ETV5 (Homo sapiens, UniProt P41161 1-510); conditions: protein: recombinant; tags: N-terminal GST; dsDNA, one strand shown
# Sequence of ETV5 (P41161 whole entry): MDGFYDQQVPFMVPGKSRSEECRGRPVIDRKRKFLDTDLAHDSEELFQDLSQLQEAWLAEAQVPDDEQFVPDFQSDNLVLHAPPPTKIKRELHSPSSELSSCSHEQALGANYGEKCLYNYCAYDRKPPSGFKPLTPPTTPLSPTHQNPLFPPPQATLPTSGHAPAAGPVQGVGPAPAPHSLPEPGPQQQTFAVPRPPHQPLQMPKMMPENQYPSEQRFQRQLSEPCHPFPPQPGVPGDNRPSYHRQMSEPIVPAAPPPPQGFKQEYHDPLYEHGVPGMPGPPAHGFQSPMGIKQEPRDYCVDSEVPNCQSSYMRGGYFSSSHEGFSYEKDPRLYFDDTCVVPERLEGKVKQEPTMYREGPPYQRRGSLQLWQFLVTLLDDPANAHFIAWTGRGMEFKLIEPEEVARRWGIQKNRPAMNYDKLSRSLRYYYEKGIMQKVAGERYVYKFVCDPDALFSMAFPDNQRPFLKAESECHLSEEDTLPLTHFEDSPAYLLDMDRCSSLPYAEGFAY
# Procedure, shortened: as §1
# [12] = target: HSF1 (Homo sapiens, UniProt Q00613 1-529); conditions: protein: recombinant; tags: N-terminal GST; chain copies: 3; dsDNA, one strand shown
# Sequence of HSF1 (Q00613 whole entry): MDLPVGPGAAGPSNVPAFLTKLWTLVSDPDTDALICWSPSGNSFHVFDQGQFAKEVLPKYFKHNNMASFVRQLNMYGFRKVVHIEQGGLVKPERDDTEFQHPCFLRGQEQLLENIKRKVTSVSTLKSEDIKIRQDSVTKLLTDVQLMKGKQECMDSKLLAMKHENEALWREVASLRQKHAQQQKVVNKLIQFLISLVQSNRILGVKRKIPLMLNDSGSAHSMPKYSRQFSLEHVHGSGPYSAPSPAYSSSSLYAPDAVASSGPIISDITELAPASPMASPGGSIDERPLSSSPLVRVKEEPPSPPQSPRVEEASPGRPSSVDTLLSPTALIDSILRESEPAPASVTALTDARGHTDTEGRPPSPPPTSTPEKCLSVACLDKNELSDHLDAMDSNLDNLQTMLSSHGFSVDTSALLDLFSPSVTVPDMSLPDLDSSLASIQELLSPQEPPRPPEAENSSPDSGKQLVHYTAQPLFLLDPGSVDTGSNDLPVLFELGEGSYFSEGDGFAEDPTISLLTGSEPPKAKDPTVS
# Procedure, shortened: as §1
# [13] = target: T8, SPIC (Homo sapiens, UniProt Q8N5J4 1-248); conditions: protein: recombinant; tags: N-terminal GST; dsDNA, one strand shown
# T8 sequence: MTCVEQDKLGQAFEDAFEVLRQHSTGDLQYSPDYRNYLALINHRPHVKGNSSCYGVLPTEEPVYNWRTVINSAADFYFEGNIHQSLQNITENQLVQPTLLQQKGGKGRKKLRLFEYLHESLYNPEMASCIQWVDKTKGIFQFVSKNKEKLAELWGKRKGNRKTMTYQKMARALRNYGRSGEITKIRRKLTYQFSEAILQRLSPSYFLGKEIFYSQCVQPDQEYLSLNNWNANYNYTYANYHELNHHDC
# Procedure, shortened: as §1
# [14] = target: ELF4 (Homo sapiens, UniProt Q99607 1-663); conditions: protein: recombinant; tags: N-terminal GST; dsDNA, one strand shown
# Sequence of ELF4 (Q99607 whole entry): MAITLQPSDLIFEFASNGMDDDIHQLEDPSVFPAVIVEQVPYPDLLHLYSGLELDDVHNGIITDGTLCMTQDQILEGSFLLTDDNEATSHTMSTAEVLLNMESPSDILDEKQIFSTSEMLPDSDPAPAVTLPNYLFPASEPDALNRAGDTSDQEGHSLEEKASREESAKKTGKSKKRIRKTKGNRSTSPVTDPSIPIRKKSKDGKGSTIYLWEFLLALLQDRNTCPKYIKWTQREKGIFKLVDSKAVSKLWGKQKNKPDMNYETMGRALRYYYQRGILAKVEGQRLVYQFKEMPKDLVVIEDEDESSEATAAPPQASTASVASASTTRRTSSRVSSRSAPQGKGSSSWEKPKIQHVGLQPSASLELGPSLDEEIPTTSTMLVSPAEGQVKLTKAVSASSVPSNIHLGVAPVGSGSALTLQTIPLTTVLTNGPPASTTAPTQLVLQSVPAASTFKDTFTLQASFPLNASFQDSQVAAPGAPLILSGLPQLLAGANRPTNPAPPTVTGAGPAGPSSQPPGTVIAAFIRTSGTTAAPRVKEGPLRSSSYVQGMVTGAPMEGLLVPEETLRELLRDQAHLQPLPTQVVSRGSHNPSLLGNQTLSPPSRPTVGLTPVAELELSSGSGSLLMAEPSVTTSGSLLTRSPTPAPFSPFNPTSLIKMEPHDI
# Procedure, shortened: as §1
# [15] = target: T9, ELK4 (Homo sapiens, UniProt P28324-2 1-405); conditions: protein: recombinant; tags: N-terminal GST; dsDNA, one strand shown
# T9 sequence: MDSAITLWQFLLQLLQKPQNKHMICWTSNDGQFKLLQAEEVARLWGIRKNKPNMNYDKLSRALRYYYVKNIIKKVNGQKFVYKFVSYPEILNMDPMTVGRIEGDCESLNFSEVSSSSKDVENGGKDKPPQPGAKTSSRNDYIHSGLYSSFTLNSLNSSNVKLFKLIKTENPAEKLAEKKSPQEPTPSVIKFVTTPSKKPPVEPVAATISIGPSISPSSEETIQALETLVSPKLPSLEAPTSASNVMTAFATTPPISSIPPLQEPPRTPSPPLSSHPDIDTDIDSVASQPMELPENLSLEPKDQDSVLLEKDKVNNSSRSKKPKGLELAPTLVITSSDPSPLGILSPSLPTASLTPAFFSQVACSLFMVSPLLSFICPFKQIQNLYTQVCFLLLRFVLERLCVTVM
# Procedure, shortened: as §1
# [16] = target: T10, ETV2 (Homo sapiens, UniProt O00321 1-342); conditions: protein: recombinant; tags: N-terminal GST; dsDNA, one strand shown
# T10 sequence: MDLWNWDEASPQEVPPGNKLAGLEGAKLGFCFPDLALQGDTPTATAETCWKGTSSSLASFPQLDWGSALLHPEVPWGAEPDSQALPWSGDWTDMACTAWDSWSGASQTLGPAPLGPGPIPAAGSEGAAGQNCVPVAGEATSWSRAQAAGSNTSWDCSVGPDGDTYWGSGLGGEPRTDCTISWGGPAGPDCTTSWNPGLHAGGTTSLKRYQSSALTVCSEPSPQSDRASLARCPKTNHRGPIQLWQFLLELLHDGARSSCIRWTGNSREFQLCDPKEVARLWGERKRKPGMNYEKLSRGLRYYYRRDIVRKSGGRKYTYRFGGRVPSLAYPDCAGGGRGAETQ
# Procedure, shortened: as §1
# [17] = target: T11, ELF3 (Homo sapiens, UniProt P78545 1-371); conditions: protein: recombinant; tags: N-terminal GST; dsDNA, one strand shown
# T11 sequence: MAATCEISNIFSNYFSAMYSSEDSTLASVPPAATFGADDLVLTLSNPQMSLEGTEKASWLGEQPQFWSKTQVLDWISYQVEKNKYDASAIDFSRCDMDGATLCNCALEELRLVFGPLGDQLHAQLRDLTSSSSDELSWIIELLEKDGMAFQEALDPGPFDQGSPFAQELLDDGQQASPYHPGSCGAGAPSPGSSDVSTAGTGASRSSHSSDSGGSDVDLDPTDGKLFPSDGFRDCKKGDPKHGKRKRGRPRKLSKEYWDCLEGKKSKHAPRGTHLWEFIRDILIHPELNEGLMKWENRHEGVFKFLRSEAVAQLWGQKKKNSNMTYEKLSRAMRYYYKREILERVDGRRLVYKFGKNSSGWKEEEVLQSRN
# Procedure, shortened: as §1
# [18] = target: CRX (Homo sapiens, UniProt O43186 1-299); conditions: protein: recombinant; tags: N-terminal GST; dsDNA, one strand shown
# Sequence of CRX (O43186 whole entry): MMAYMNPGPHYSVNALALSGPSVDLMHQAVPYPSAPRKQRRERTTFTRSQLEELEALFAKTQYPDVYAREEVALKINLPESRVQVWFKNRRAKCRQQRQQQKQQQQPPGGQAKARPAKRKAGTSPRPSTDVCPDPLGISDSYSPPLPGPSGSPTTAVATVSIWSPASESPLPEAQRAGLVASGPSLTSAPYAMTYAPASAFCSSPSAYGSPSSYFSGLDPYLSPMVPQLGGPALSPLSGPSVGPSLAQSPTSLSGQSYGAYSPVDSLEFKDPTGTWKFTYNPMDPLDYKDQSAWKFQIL
# Procedure, shortened: as §1
# [19] = target: ETV1 (Homo sapiens, UniProt P50549 1-477); conditions: protein: recombinant; tags: N-terminal GST; dsDNA, one strand shown
# Sequence of ETV1 (P50549 whole entry): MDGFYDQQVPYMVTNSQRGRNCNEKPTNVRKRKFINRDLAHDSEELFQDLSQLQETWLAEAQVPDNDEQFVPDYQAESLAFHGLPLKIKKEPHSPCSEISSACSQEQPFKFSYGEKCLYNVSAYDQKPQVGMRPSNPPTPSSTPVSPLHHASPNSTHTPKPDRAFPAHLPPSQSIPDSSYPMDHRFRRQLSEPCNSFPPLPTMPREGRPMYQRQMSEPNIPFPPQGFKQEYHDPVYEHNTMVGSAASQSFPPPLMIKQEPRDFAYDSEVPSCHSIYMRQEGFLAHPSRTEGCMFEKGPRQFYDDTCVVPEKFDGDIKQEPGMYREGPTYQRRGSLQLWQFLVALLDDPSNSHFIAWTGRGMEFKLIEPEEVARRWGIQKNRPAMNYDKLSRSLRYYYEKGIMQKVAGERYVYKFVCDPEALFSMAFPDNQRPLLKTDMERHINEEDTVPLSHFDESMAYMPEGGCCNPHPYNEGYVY
# Procedure, shortened: as §1
sequence,measurement,setting,value
ATATCC,binding signal,[1],"2.59 fold enrichment (6-mer frequency, TF over GST control)"
same,binding signal,[2],"2.88 fold enrichment (6-mer frequency, TF over GST control)"
same,binding signal,[3],"2.45 fold enrichment (6-mer frequency, TF over GST control)"
same,binding signal,[4],"3.33 fold enrichment (6-mer frequency, TF over GST control)"
same,binding signal,[5],"2.56 fold enrichment (6-mer frequency, TF over GST control)"
same,binding signal,[6],"2.58 fold enrichment (6-mer frequency, TF over GST control)"
same,binding signal,[7],"2.43 fold enrichment (6-mer frequency, TF over GST control)"
same,binding signal,[8],"2.82 fold enrichment (6-mer frequency, TF over GST control)"
same,binding signal,[9],"2.72 fold enrichment (6-mer frequency, TF over GST control)"
same,binding signal,[10],"5.87 fold enrichment (6-mer frequency, TF over GST control)"
same,binding signal,[11],"2.97 fold enrichment (6-mer frequency, TF over GST control)"
same,binding signal,[12],"1.31 fold enrichment (6-mer frequency, TF over GST control)"
same,binding signal,[13],"2.59 fold enrichment (6-mer frequency, TF over GST control)"
same,binding signal,[14],"2.27 fold enrichment (6-mer frequency, TF over GST control)"
same,binding signal,[15],"2.39 fold enrichment (6-mer frequency, TF over GST control)"
same,binding signal,[16],"2.7 fold enrichment (6-mer frequency, TF over GST control)"
same,binding signal,[17],"2.77 fold enrichment (6-mer frequency, TF over GST control)"
same,binding signal,[18],"1.58 fold enrichment (6-mer frequency, TF over GST control)"
same,binding signal,[19],"2.72 fold enrichment (6-mer frequency, TF over GST control)"

# — PMC7862700, “An all-to-all approach to the identification of sequence-specific readers for epigenetic DNA modifications on cytosine”
